Assay outcomes (PubChem BioAssay)
This is one part of a sample in which hits are shown more often than they occur.
Dicer processing – human Dicer pre-microRNA cleavage inhibition; Q9UPY3; cat-ELCCA pre-miR-21 Dicer processing, chemiluminescence; hits give high values; z-score at 25 µM; 47,000 tested, 6% active; in the data active = z-score above about 3, passing the limit was not always enough;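 also: plate controls were vehicle for no effect and no enzyme for full effect; higher signal means more uncleaved substrate so more Dicer inhibition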
Numbers without * were called inactive.

SMILES	Dicer processing
O=S(=O)(Nc1ccccc1N1CCOCC1)c1ccc2c(c1)OCC2	7.59
Cc1ccc(S(=O)(=O)N/N=C/c2ccc(Cl)c(Cl)c2)cc1	-0.62
Cc1ccc(C)c(C2Nc3ccccc3NC3=C2C(=O)CC(c2cccs2)C3)c1 (stereo unspecified)	3.37*
CCCOC(=O)C(CC)Oc1ccc2c(=O)c(Oc3ccc(OC)cc3)coc2c1 (stereo unspecified)	-0.43
COC(=O)C1=C(C)Nc2nc3ccccc3n2C1c1ccc(OCc2ccccc2)cc1 (stereo unspecified)	0.21
CCCCc1c(O)nc2sc3ccccc3n2c1=O	0.25
CCc1c(C)nc(N2CCOCC2)[nH]c1=O	-0.93
Cc1ccc(NC2=NC(c3ccccc3)n3c(nc(C)cc3=O)N2)c(C)c1 (stereo unspecified)	1.98
Cc1[nH]c2ccccc2c1C(=O)CN1CCN(c2ccccn2)CC1	1.49
O=C(O)c1ccc(N2C(=O)CC(Cc3ccc(Cl)cc3)C2=O)cc1 (stereo unspecified)	0.2
COC(=O)C(Cc1ccccc1)NC(C)=O (stereo unspecified)	-1.53
Cc1sc2nc(-c3ccc(N4C(=O)CCC4=O)cc3)oc(=O)c2c1C	0.28
Cc1cc(=O)[nH]c2cc(-c3ccccc3)nn12	2.15
CCCN1C(=O)C2(/C(=C(/O)c3ccc(Cl)cc3)C(=O)C(=O)N2CCOC)c2ccccc21 (stereo unspecified)	-1.62
Cn1cc(Br)c(-c2cccc(NS(=O)(=O)c3ccc(Cl)cc3)c2)n1	0.02
COc1ccc(-c2cn3c4ccccc4nc3n2CCCN2CCOCC2)cc1	3.64*
O=C(O)c1ccc(S(=O)(=O)Nc2ccc3oc(=O)sc3c2)cc1	1.15
COc1ccccc1N1CCN(S(=O)(=O)c2ccc(S(N)(=O)=O)cc2)CC1	1.72
Brc1ccc(-c2nc3ccccn3c2Sc2ccccc2)cc1	-0.62
CSC1=NCCCN1S(=O)(=O)c1ccc(Cl)cc1	-0.25
O=S(=O)(c1cccc(C(F)(F)F)c1)N1CCC(C(c2ccccc2)c2ccccc2)CC1	-0.96
Cc1nc2ccc(F)cc2c2c1CCN2c1ccc(Cl)cc1	2.65
CC1(C)O[C@H]2O[C@H](C(O)CO)[C@H](O)[C@H]2O1 (stereo partly specified)	0.89
O=C(NCc1ccco1)c1cnn2c1NC(c1ccc(Br)cc1)CC2C(F)(F)F (stereo unspecified)	4.97*
N#CCCN(CN1C(=O)C(=O)c2cc(Br)ccc21)C1CCCCC1	-3.09
SMILES	Dicer processing
O=C(CSc1nc2sc3c(c2c(=O)[nH]1)CCCC3)NCCN1CCOCC1	3.88*
CN1CCN(C(c2cccs2)c2ccc3cccnc3c2O)CC1 (stereo unspecified)	0.94
CSc1sc(-c2ccn(C(C)=O)n2)c2c1C(=O)CC(C)(C)C2	11.5
CN1C(=O)c2cccc3c(S(=O)(=O)Nc4ccc(C(=O)O)cc4)ccc1c23	0.11
Nc1nc(SCC(=O)NCCCO)nc2sc3c(c12)CCCC3	0.12
CCOC(=O)c1c(N=Cc2ccccc2[N+](=O)[O-])n[nH]c1C	3.72*
Cc1cc(F)ccc1S(=O)(=O)Nc1ccc2oc3c(c2c1)CC(C)CC3 (stereo unspecified)	6.57*
CN1CCN(C(=O)N2c3ccccc3Sc3ccccc32)CC1	3.39*
Cc1cc2nc3[nH]c4ccc(F)cc4c3nc2cc1C	1.11
CCOC(=O)c1nn(-c2ccc(C(C)(C)C)cc2)c(=N)c(C#N)c1C	-2.4
CSc1nc2c(c(=O)n1C)C1(CCCC1)Cc1ccccc1-2	4.16*
CC(C)(C)OC(=O)NCC(=O)NNC(=S)Nc1ccccc1	-0.45
COc1ccc(Br)cc1[C@@H]1Nc2ccc(C(=O)O)cc2[C@@H]2C=CC[C@@H]21	1.06
CCOC(=O)c1nc(Nc2cc(OC)ccc2OC)c2ccccc2n1	0.18
Oc1cccc(N2Cc3ccccc3C2)c1	4.44*
c1ccc(-c2cc3nccc(-c4ccccc4)n3n2)cc1	0.55
COc1ccc(OC)c(C2C3=C(CC(C)(C)CC3=O)Nc3nc(SC)[nH]c(=O)c32)c1 (stereo unspecified)	0.3
CC(C)(C)c1ccc(-c2nc3cc(Cl)ccc3c(=O)o2)cc1	-0.57
Cc1ccc2occ(C3Nc4ccccc4NC4=C3C(=O)CC(c3ccccc3Cl)C4)c(=O)c2c1 (stereo unspecified)	2.26
CCOC(=O)c1c(NC(C)=O)sc(C(=O)CC)c1C	6.11*
COc1cc(OC)c(C2C(C#N)=C(N)Oc3n[nH]c(-c4ccccc4)c32)c(OC)c1 (stereo unspecified)	-6.12
O=C(ON/C=N/c1ncc(-c2ccc(Br)s2)s1)c1ccc(Cl)cc1	2.59
COc1ccc(C2CC(=O)C3=C(C2)Nc2ccccc2NC3c2ccc3c(c2)OCO3)cc1OC (stereo unspecified)	2.07
Cc1ccc(S(=O)(=O)NCCc2ccc(S(N)(=O)=O)cc2)cc1	0.1
O=C(C1CCCCC1)n1c2ccc(F)cc2c2nc3ccccc3nc21	0
SMILES	Dicer processing
S=c1[nH]nc(-c2ccccc2Cl)n1C1CCCCC1	0.48
CC(C)OC(=O)c1cccc(C(=O)O)n1	1.61
NC(=O)C1CCN(C(=O)/C=C/C(=O)O)CC1	0.65
Cc1ccc(S(=O)(=O)Nc2cc(Cl)c3oc(=O)sc3c2)c(C)c1	11.9*
O=[N+]([O-])c1ccc(NS(=O)(=O)c2ccc(Cl)cc2)c(Cl)c1	0.14
COc1ccc(C2/C(=C(\O)c3ccc(Cl)cc3)C(=O)C(=O)N2c2nnc(C)s2)cc1OC (stereo unspecified)	4.08*
Cc1nc2nc(C(F)(F)F)[nH]n2c(=O)c1Cc1ccc(C(C)C)cc1	-0.64
CC12CN3CC(C)(CN(C1)C3c1ccc(F)cc1)C2 (stereo unspecified)	0.93
CCOc1ccc(-c2nc(-c3ccc(OC)cc3)no2)cc1OCC	1.64
CC(=O)n1ccc(-c2cccc([N+](=O)[O-])c2)n1	-1.33
N#Cc1c(-c2ccc(Cl)c(Cl)c2)cc(-c2ccc(Cl)cc2)[nH]c1=O	2.13
Cn1c(=O)c2c(nc(NCc3ccccc3)n2Cc2ccccc2)n(C)c1=O	1.2
O=C(O)c1ccc2c(c1)C1C=CCC1C(c1ccc(Cl)cc1)N2 (stereo unspecified)	5.21
Clc1ccc(N2C=Nc3cc(Cl)c(Cl)cc3C2)cc1Cl	3.13*
CC1(C)CC(=O)C2=C(C1)Nc1ccccc1NC2c1ccc2c(c1)OCO2 (stereo unspecified)	-0.62
O=C1Nc2ccc(Cl)cc2C1(O)c1c[nH]c2ccccc12 (stereo unspecified)	0.98
O=C1CC(Nc2ccccc2)C=C1Nc1ccccc1 (stereo unspecified)	-0.09
Cc1ccc2c(=O)c(C(=O)c3ccccc3Cl)coc2c1	3.81*
CCOC(=O)c1c(-c2ccc(C)cc2)csc1N	-0.33
COC(=O)c1cc(C#N)c(SCC(=O)Nc2cc(Cl)cc(Cl)c2)nc1C(OC)OC	-2.29
COc1ccc(C2CC(C(F)(F)F)n3ncc(C(=O)NCC4CCCO4)c3N2)cc1OC (stereo unspecified)	-0.63
CCOc1ccc(C2c3c(oc4ccc(C)cc4c3=O)C(=O)N2c2ccccn2)cc1 (stereo unspecified)	1.08
